Molecules are shown by their SMILES. Activity calls are given as the source filed them.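 How the source made its calls: active means inhibition above 20%; inactive means the rest.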 Peptide text beside a SMILES is read from it. * marks the point of attachment. Cbz = O=C(OCc1ccccc1)*

The nature of this assay: yeast 26S proteasome protease site inhibitors – biochemical, fluorogenic peptides, secondary, counter-screen for 26S proteasome disassembly project (AID 2132). The settings on record: fluorogenic peptide cleavage rate, with Suc-LLVY-amc, at 100 µM, stronger effect = higher value.

With `CC(=O)N1C(=O)C(=C2C=C(C)OC(C)=C2)c2ccccc21`, the inhibition (commonly the percentage by which the read-out fell short of the control) is 45% (active). On to `CC(C)C[C@@H](C=O)NC(=O)[C@H](CC(C)C)NC(=O)[C@H](CC(C)C)NC(=O)OCc1ccccc1` (Cbz-Leu-Leu-Leu-aldehyde), for which the inhibition is 97% (active).
